Reference: PubChem BioAssay (NCI)
The panel holds about 79,000 compounds, 15% with a hit somewhere; the sample as a whole holds those more often. Active and inactive are the calls of the source. Cut-off read from the data, not from the text of the source: active = growth inhibition above about 70%; inactive = the rest.

Columns and labels:
[1] = NCI Yeast Anticancer Drug Screen. Data for the wt1 strain (AID 149);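 note: 0% = growth of vehicle-treated wt1 cultures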; conditions: S. cerevisiae wt1 strain (SPY 50644) growth inhibition, stronger effect = higher value
Summary of the method: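 Compounds are added to wt1 yeast cultures. Growth is then measured. Inhibition is expressed relative to vehicle-treated controls.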

[2] = NCI Yeast Anticancer Drug Screen. Data for the rad50EPP+ strain (AID 151);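 note: 0% = growth of vehicle-treated control cultures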; conditions: S. cerevisiae rad50 mutant strain, stronger effect = higher value
Summary of the method: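 Growth inhibition read against vehicle controls in rad50EPP+ yeast, a strain altered in DNA damage repair, after compound exposure.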

[3] = NCI Yeast Anticancer Drug Screen. Data for the mgt1 strain (AID 153); conditions: S. cerevisiae mgt1 mutant growth inhibition, stronger effect = higher value
Summary of the method: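 mgt1 yeast grown with test compound; read-out is growth inhibition versus vehicle-treated cultures.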

[4] = NCI Yeast Anticancer Drug Screen. Data for the rad50 strain (AID 155);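 note: 0% = growth of vehicle-only cultures of the same strain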; conditions: S. cerevisiae rad50 strain growth inhibition, stronger effect = higher value
Summary of the method: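 Inhibition values express reduced yeast growth in compound-treated cultures relative to vehicle-treated controls.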

[5] = NCI Yeast Anticancer Drug Screen. Data for the mec2-1 strain (AID 157); conditions: S. cerevisiae mec2-1 strain, stronger effect = higher value
Summary of the method: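 Yeast mec2-1 mutant treated with compound. Readout: growth inhibition vs vehicle controls.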

[6] = NCI Yeast Anticancer Drug Screen. Data for the rad14 strain (AID 159);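 note: 0% = growth of vehicle-treated control cultures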; conditions: S. cerevisiae rad14 strain growth inhibition, stronger effect = higher value
Summary of the method: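 A mutant yeast strain defective in DNA damage repair is treated with compound; inhibition of its growth is scored against untreated, vehicle-exposed cultures.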

[7] = NCI Yeast Anticancer Drug Screen. Data for the sgs1 mgt1 strain (AID 161);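 note: 0% = growth of cultures given vehicle only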; conditions: S. cerevisiae sgs1 mgt1 strain, stronger effect = higher value
Summary of the method: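 Inhibition of yeast growth, normalised to vehicle-treated controls, is reported for a strain bearing genetic alterations in DNA damage repair.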

[8] = NCI Yeast Anticancer Drug Screen. Data for the CLN2oe strain (AID 163);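 note: 0% = growth of vehicle-only control cultures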; conditions: S. cerevisiae CLN2oe strain, stronger effect = higher value
Summary of the method: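 Read-out: yeast growth inhibition, expressed relative to vehicle-only controls. The strain bears an engineered cell-cycle alteration.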

[9] = NCI Yeast Anticancer Drug Screen. Data for the cln2 rad14 strain (AID 165);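 note: 0% = growth equal to vehicle treated cultures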; conditions: S. cerevisiae cln2 rad14 strain, stronger effect = higher value
Summary of the method: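 cln2 rad14 yeast strain; compound exposure; growth inhibition read vs vehicle controls.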

[10] = NCI Yeast Anticancer Drug Screen. Data for the bub3 strain (AID 167); conditions: S. cerevisiae bub3 mutant strain, stronger effect = higher value
Summary of the method: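 Steps: expose the mutant yeast strain to compound; grow alongside vehicle-treated cultures; measure growth; express inhibition against the vehicle cultures.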

[11] = NCI Yeast Anticancer Drug Screen. Data for the wt2 strain (AID 169);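 note: 0% = growth of vehicle-treated yeast cultures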; conditions: S. cerevisiae wt2 strain growth inhibition, stronger effect = higher value
Summary of the method: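 Read-out: growth inhibition versus vehicle-treated control cultures after compound exposure of the yeast strain.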

[12] = NCI Yeast Anticancer Drug Screen. Data for the mlh1 strain (AID 171);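 note: 0% = growth of vehicle-treated control cultures of the same strain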; conditions: S. cerevisiae mlh1 strain growth inhibition, stronger effect = higher value
Summary of the method: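 Read-out: growth inhibition versus vehicle controls. Strain: engineered yeast with a defined DNA repair or cell cycle defect, compound-treated.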

[13] = NCI Yeast Anticancer Drug Screen. Data for the sgs1 strain (AID 173);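 note: 0% = growth of vehicle-only control cultures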; conditions: S. cerevisiae sgs1 mutant, stronger effect = higher value
Summary of the method: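 Read-out: yeast growth inhibition relative to vehicle controls, following compound exposure of a strain with a defined DNA repair/cell cycle alteration.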

[14] = NCI Yeast Anticancer Drug Screen. Data for the mlh1 rad18 strain (AID 175); conditions: S. cerevisiae mlh1 rad18 strain growth inhibition, stronger effect = higher value
Summary of the method: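 Yeast w/ defined DNA-repair lesions; compound exposure; growth vs vehicle controls → % inhibition.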

[15] = NCI Yeast Anticancer Drug Screen. Data for the rad18 strain (AID 177); conditions: S. cerevisiae rad18 mutant growth inhibition, stronger effect = higher value
Summary of the method: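 Readout: growth inhibition vs vehicle controls. Cells: genetically altered yeast strain, DNA repair defect.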

[16] = NCI Yeast Anticancer Drug Screen. Data for the rad52 strain (AID 147);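 note: 0% = growth of vehicle-treated control cultures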; conditions: S. cerevisiae rad52 mutant growth inhibition, stronger effect = higher value
Summary of the method: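 Read-out: growth inhibition versus vehicle-treated controls. Cells were a DNA repair-deficient yeast strain treated with compounds.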

[17] = at 5.0 µM (retest, dose inferred, filed as 0.5)
[18] = at 50.0 µM (retest, dose inferred, filed as 5.0)

Measured: growth inhibition

O=[N+]([O-])c1ccc2nnnn2c1
active: [2]; at 100.0 µM 79% | [4]; [18] 71% | [4]; at 50.0 µM 75.8% | [7]; [18] 86% | [10]; [18] 78% | [13]; at 100.0 µM 72% | [14]; [17] 78% | [14]; [18] 93%
inactive: [1]; at 1.2 µM 1% | [1]; at 3.7 µM 2% | [1]; at 11.0 µM 7% | [1]; at 33.0 µM 11% | [1]; at 100.0 µM 19% | [2]; at 1.2 µM -2% | [2]; at 3.7 µM -1% | [2]; at 11.0 µM 15% | [2]; at 33.0 µM 50% | [3]; at 1.2 µM 0% | [3]; at 3.7 µM 2% | [3]; at 11.0 µM 4% | [3]; at 33.0 µM 23% | [3]; at 100.0 µM 18% | [4]; at 1.2 µM -3% | [4]; at 3.7 µM -1% | [4]; [17] 10% | [4]; at 11.0 µM 3% | [4]; at 33.0 µM 10% | [4]; at 100.0 µM 21% | [5]; at 1.2 µM -1% | [5]; at 3.7 µM 2% | [5]; [17] 3% | [5]; at 11.0 µM 4% | [5]; at 33.0 µM 12% | [5]; [18] 23% | [5]; at 50.0 µM 43.9% | [5]; at 100.0 µM 43% | [6]; at 1.2 µM -1% | [6]; at 3.7 µM 0% | [6]; at 11.0 µM 5% | [6]; at 33.0 µM 10% | [6]; at 100.0 µM 30% | [7]; [17] 29% | [7]; at 50.0 µM 60.8% | [8]; at 1.2 µM -5% | [8]; at 3.7 µM 1% | [8]; at 11.0 µM -1% | [8]; at 33.0 µM -7% | [8]; at 100.0 µM 1% | [9]; [17] 2% | [9]; [18] 28% | [9]; at 50.0 µM 29.9% | [10]; at 1.2 µM -3% | [10]; at 3.7 µM -1% | [10]; [17] 21% | [10]; at 11.0 µM 1% | [10]; at 33.0 µM 3% | [10]; at 50.0 µM 34% | [10]; at 100.0 µM 21% | [11]; at 1.2 µM 0% | [11]; at 3.7 µM 1% | [11]; at 11.0 µM 7% | [11]; at 33.0 µM 14% | [11]; at 100.0 µM 25% | [12]; at 1.2 µM 0% | [12]; at 3.7 µM 1% | [12]; at 11.0 µM 4% | [12]; at 33.0 µM 14% | [12]; at 100.0 µM 34% | [13]; at 1.2 µM 1% | [13]; at 3.7 µM 7% | [13]; at 11.0 µM 15% | [13]; at 33.0 µM 30% | [14]; at 50.0 µM 61.8% | [15]; at 1.2 µM 1% | [15]; at 3.7 µM 2% | [15]; at 11.0 µM -2% | [15]; at 33.0 µM 25% | [15]; at 100.0 µM 55%

Cc1cnccc1N=Nc1ccc(N(C)C)cc1
active: [2]; at 100.0 µM 90% | [4]; at 50.0 µM 81.8% | [10]; at 50.0 µM 89% | [10]; at 100.0 µM 79%
inactive: [1]; at 1.2 µM -5% | [1]; at 3.7 µM -6% | [1]; at 11.0 µM -8% | [1]; at 33.0 µM 1% | [1]; at 100.0 µM 1% | [2]; at 1.2 µM 2% | [2]; at 3.7 µM 3% | [2]; at 11.0 µM 7% | [2]; at 33.0 µM 43% | [3]; at 1.2 µM 2% | [3]; at 3.7 µM -2% | [3]; at 11.0 µM 2% | [3]; at 33.0 µM 31% | [3]; at 100.0 µM 41% | [4]; at 1.2 µM -4% | [4]; at 3.7 µM -4% | [4]; [17] -109% | [4]; at 11.0 µM 13% | [4]; at 33.0 µM 27% | [4]; [18] -2% | [4]; at 100.0 µM 37% | [5]; at 1.2 µM -3% | [5]; at 3.7 µM 1% | [5]; [17] -42% | [5]; at 11.0 µM -21% | [5]; at 33.0 µM -4% | [5]; [18] -34% | [5]; at 50.0 µM 30.9% | [5]; at 100.0 µM 3% | [6]; at 1.2 µM -3% | [6]; at 3.7 µM -5% | [6]; at 11.0 µM 12% | [6]; at 33.0 µM 39% | [6]; at 100.0 µM 51% | [7]; [17] -23% | [7]; [18] 46% | [7]; at 50.0 µM 65.8% | [8]; at 1.2 µM 3% | [8]; at 3.7 µM 8% | [8]; at 11.0 µM 15% | [8]; at 33.0 µM 30% | [8]; at 100.0 µM 30% | [9]; [17] -43% | [9]; [18] -19% | [9]; at 50.0 µM 34% | [10]; at 1.2 µM 8% | [10]; at 3.7 µM 10% | [10]; [17] -33% | [10]; at 11.0 µM 14% | [10]; at 33.0 µM 32% | [10]; [18] 69% | [11]; at 1.2 µM 0% | [11]; at 3.7 µM -1% | [11]; at 11.0 µM 2% | [11]; at 33.0 µM 13% | [11]; at 100.0 µM 4% | [12]; at 1.2 µM -1% | [12]; at 3.7 µM 1% | [12]; at 11.0 µM 0% | [12]; at 33.0 µM 24% | [12]; at 100.0 µM 31% | [13]; at 1.2 µM 2% | [13]; at 3.7 µM 3% | [13]; at 11.0 µM 32% | [13]; at 33.0 µM 52% | [13]; at 100.0 µM 49% | [14]; [17] -95% | [14]; [18] -7% | [14]; at 50.0 µM 36.1% | [15]; at 1.2 µM -4% | [15]; at 3.7 µM -4% | [15]; at 11.0 µM 9% | [15]; at 33.0 µM 25% | [15]; at 100.0 µM 30%

O=C(N/N=C/c1ccc2c(c1)CCC2)c1ccccc1[N+](=O)[O-]
active: [16]; at 100.0 µM 95% | [1]; at 100.0 µM 96% | [4]; [18] 98% | [4]; at 50.0 µM 88.4% | [4]; at 100.0 µM 94% | [5]; [17] 70% | [5]; [18] 99% | [5]; at 50.0 µM 71.2%
inactive: [16]; at 1.2 µM -18% | [16]; at 3.7 µM -15% | [16]; at 11.0 µM -3% | [16]; at 33.0 µM -1% | [1]; at 1.2 µM -17% | [1]; at 3.7 µM -7% | [1]; at 11.0 µM -21% | [1]; at 33.0 µM -16% | [2]; at 1.2 µM 8% | [2]; at 3.7 µM 15% | [2]; at 11.0 µM 21% | [2]; at 33.0 µM 0% | [2]; at 100.0 µM 23% | [4]; at 1.2 µM 5% | [4]; at 3.7 µM 26% | [4]; [17] 62% | [4]; at 11.0 µM 35% | [4]; at 33.0 µM 18% | [5]; at 1.2 µM 0% | [5]; at 3.7 µM -10% | [5]; at 11.0 µM -9% | [5]; at 33.0 µM 7%
